NR3A LBD binder – binders of NR3A ligand-binding domain, primary screen, biophysical, differential scanning fluorimetry, uHTS; 340,000 compounds, 2.5% hits; AID 1259313, 2017; Glutamate receptor ionotropic, NMDA 3A (GRIN3A) ligand-binding domain; Tm shift relative to glycine control, % at 25 µM; NR3A LBD differential scanning fluorimetry, Tm shift; 0% = protein alone, 100% = glycine-bound protein;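 active means melting temperature shift of at least 10% of the positive control shift, at one fixed dose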
UBC13 polyUb – UBC13 polyubiquitin chain formation inhibitors, primary screen, biochemical, TR-FRET, uHTS. Ubiquitin-conjugating enzyme E2 N (Homo sapiens), P61088. inhibition, % at 20 µM. 330,000 compounds, 0.47% hits; in the data active means inhibition above about 45%, passing the limit was not always enough
Target sequence (P61088 whole entry, looked up): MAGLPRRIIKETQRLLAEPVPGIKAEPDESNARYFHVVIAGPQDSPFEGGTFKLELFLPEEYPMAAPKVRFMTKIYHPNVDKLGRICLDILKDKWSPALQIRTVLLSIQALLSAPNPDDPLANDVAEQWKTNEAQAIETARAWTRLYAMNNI
CR mimetic SO – reduction of superoxide in aged yeast, primary screen, HTS; superoxide response (% of plate mean), % at 10 µM; AID 2690, 2010; S. cerevisiae aged cells, superoxide DHE fluorescence; hits give low values; 330,000 compounds, 0.18% hits;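 active means superoxide response under a set limit, about three screen SD below normal, cut at about 65% in these data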;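 further: yeast aged for seven days with compound at 30 °C before DHE staining; 100% = average MFI of all compound-treated wells on the plate with controls excluded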
dFosB activator – activators of delta FosB homodimer, primary screen, biochemical, fluorescence polarization, TAMRA-CDK5 oligo, single point; purified delta FosB; percent of positive-control signal above neutral wells; 340,000 compounds, 0.99% hits; AID 493131, 2011; activation, % at 25 µM; Protein FosB (Mus musculus), P13346;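 active means mean activation above about 17%, with every replicate also reaching it, limit read from the data, passing the limit was not always enough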
Target sequence (P13346 whole entry, looked up): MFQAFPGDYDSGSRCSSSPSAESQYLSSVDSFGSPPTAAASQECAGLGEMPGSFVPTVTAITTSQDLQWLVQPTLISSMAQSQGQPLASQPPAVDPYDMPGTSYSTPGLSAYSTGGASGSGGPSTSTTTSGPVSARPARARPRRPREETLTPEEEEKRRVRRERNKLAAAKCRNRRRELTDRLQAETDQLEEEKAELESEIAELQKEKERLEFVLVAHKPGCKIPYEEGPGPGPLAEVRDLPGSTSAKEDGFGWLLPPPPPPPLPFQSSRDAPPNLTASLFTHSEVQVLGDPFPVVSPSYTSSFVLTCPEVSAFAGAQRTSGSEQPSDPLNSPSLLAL
NALP1 inh – NALP1 inflammasome inhibitors in reconstituted yeast, colorimetric, S. cerevisiae, triplicate retest; 280,000 compounds, 0.61% hits; S. cerevisiae NALP1/ASC/caspase-1 growth, X-gal OD620, 72 h; inhibition, % at 10 µM; AID 2071, 2009; in the data active means inhibition mostly above about 24%, no sharp cut-off; inactive means mostly below about 32%
The depositor's hits bear a star; nt = not tested or not shown. Hits are enriched below; roughly 4.3% of the tested compounds scored in any of these assays.

SMILES	NR3A LBD binder	UBC13 polyUb	CR mimetic SO	dFosB activator	NALP1 inh
O=C(OCC#CCSc1nnc(-c2cccc3ccccc23)o1)c1ccc2ccccc2c1	5	19	107	-6	nt
COc1ccc2c(/C=N/NS(=O)(=O)c3ccc(C)cc3)c[nH]c2c1	33*	-6	108	-9	15
O=C(Nc1ccc([N+](=O)[O-])cc1)Nc1ccc(Cl)cc1F	22*	-1	95	3	24
O=C(Cc1ccc(F)cc1)N1CCOCC1	0	13	108	-3	6
CC(C)(Cl)C1Cc2cc3ccc(=O)oc3cc2O1 (stereo unspecified)	2	7	100	-4	24*
Cc1c(C(=O)N/N=C/c2cccnc2)sc(=S)n1C	-8	-11	88	10	13
CN=C1S/C(=C\c2cccc(Cl)c2Cl)C(=O)N1C	1	4	117	nt	nt
O=C(COc1ccc(/C=N/NC(=O)c2ccncc2)cc1)Nc1ccccc1	11*	3	101	2	7
Clc1ccc(CO/N=C/c2cccs2)cc1	0	-9	114	9	16
Cc1cccc(CN2CCSCC2)c1	-1	2	101	1	-57
Cc1cc(N/N=C/c2ccc(O)cc2O)nc(-n2nc(C)cc2C)n1	27*	nt	120	5	26
CCC1(c2ccc(F)cc2)NC(=O)N(CC(=O)Nc2cccc(S(=O)(=O)N3CCOCC3)c2)C1=O (stereo unspecified)	2	nt	nt	-11	nt
CCCCn1c(/N=C/c2c[nH]c3ccccc23)nc2ccccc21	23*	10	88	-16	17
C[C@@H]1CN([C@H](C)CO)C(=O)Cc2cc(NC(=O)Nc3ccccc3)ccc2O[C@@H]1CN(C)Cc1ccc2c(c1)OCO2	-4	8	110	-3	nt
CCOc1ccc2nc(SCc3cccc(C)c3)nc(C)c2c1	15*	35	104	-3	16
O=C(Nc1cccc(C(F)(F)F)c1)c1cccc(NS(=O)(=O)c2ccc(O)c(C(=O)O)c2)c1	32*	2	107	1	14
COc1ccc(C(CNC(=O)c2cccc(S(=O)(=O)Nc3ccc(F)cc3)c2)N2CCOCC2)cc1 (stereo unspecified)	-2	nt	nt	-13	nt
NN=C1c2ccccc2C(=O)C1C(=O)C(c1ccccc1)c1ccccc1 (stereo unspecified)	12*	nt	nt	-26	nt
CC(C)n1cc(/C(N)=N/O)c(=O)n(Cc2ccccc2)c1=O	2	2	112	nt	7
Nc1ccc(C23CC4CC(CC(O)(C4)C2)C3)cc1	17*	6	105	-8	4
COc1cccc2sc(N(CCCN(C)C)C(=O)c3ccc(S(=O)(=O)N4CCCc5ccccc54)cc3)nc12	-16	28	102	-3	20
CCN(CC)S(=O)(=O)c1cnccc1N1CCN(c2cccc(Cl)c2)CC1	0	-1	102	-5	54*
COc1ccc(CC(=O)OCCc2cc3cc(OC)c(OC)cc3c(=O)o2)cc1	-2	-14	110	-2	nt
O=C(N/N=C/c1cccs1)c1c[nH]c2ccccc12	14*	-14	113	-3	30
CCc1cccc2c(C(=O)C(NCCCOC)c3ccccc3)c[nH]c12 (stereo unspecified)	-1	28	102	-9	14
SMILES	NR3A LBD binder	UBC13 polyUb	CR mimetic SO	dFosB activator	NALP1 inh
O=C(Nc1cccc(NC(=O)c2ccc(-c3ccc(Br)cc3)o2)c1)c1ccco1	31*	6	90	-10	9
O=C(CN1CCN(CCN2C(=O)c3cccc4cccc(c34)C2=O)CC1)c1ccc(Cl)cc1	nt	nt	nt	nt	28
N#C/C(=C\c1ccc(Cl)cc1)c1nc(-c2ccco2)cs1	-5	-9	97	-2	35
Cc1ccc(N2CCN(c3ccc(NCc4nc5ccccc5n4C)cc3)CC2)cc1	13*	-35	105	3	25
CCC1(CC)C(=O)NC(=O)NC1=S	0	nt	nt	-2	nt
CN(CCCC1CCCC1)C(=O)CC1C(=O)NCCN1Cc1cccc(F)c1F (stereo unspecified)	-5	-2	107	-13	3
O=C(CCN1C(=O)C2CC=C(Cl)CC2C1=O)Nc1ccccc1O (stereo unspecified)	11*	8	114	2	7
O=C(COC(=O)CCC(=O)c1cccs1)Nc1ccc(S(=O)(=O)N2CCOCC2)cc1	15*	5	100	-6	24
CCN(CC)S(=O)(=O)c1ccc2c(c1)N(CC(=O)N1CCCC1)C(=O)CO2	-1	13	105	3	7
CC(C)(C)NC(=O)C(c1c[nH]c2ccccc12)N(C(=O)Cn1nnc(-c2ccc(F)cc2)n1)c1cccc(O)c1 (stereo unspecified)	10	-11	101	-24	16
O=C1CC2CCCN2C=C1I (stereo unspecified)	1	-3	113	-3	nt
O=C(O)COc1ccc(NC(=O)c2ccc3c(c2)C(=O)N(Cc2ccccc2)C3=O)cc1	10*	-10	92	-4	26
O=C(Cc1nnc(NC(=O)Nc2ccc(Cl)cc2)s1)NCc1ccccc1	16*	-4	105	-8	40
CCOC(=O)c1nccnc1C(=O)Nc1cccc(C(F)(F)F)c1	6	-14	96	-4	11
O=C(COc1ccccc1)Nc1ccc(NC(=O)c2ccco2)cc1	9	5	96	1	-28
CC1(C)SC(=S)N(NC(=O)Nc2cccc3ccccc23)C1N(O)C(=O)Nc1ccccc1 (stereo unspecified)	23*	-8	87	-17	25
COc1ccc(C(=O)Nc2ccc(NC(=O)c3cnccn3)cn2)cc1	14*	-7	96	-4	-12
Cc1cc(-c2ccc([N+](=O)[O-])cc2)nc2ccccc12	-2	-6	107	-2	-4
O=C(Nc1ccc(Cl)c(Cl)c1)C1=Cc2ccccc2OC1	19*	-12	98	-12	5
O=C(Nc1ccc(F)cc1)Nc1cc(OCC(F)(F)F)cc(OCC(F)(F)F)c1	27*	-2	99	3	22
O=C(O)c1ccc(/C=C2/SC(=S)N(Cc3ccccc3)C2=O)cc1	20*	nt	92	-6	0
O=C(Nc1ccc2nn(-c3ccccc3)nc2c1)c1cccs1	25*	12	80	3	14
Cc1ccc2nc(NC(=O)CCNS(=O)(=O)c3ccc(Br)s3)sc2c1	11*	6	113	-4	0
O=C(COc1ccc2c3c(c(=O)oc2c1)CCC3)Nc1ccccn1	3	8	99	11	2
Cc1cc(NC(=O)CCC(=O)N(CC(=O)NC2CCCC2)c2ccc(F)c(Cl)c2)no1	-2	5	101	-8	-5
CC(C)c1ccc(NC(=S)NCCc2c[nH]c3ccccc23)cc1	31*	4	96	2	24

Source: PubChem (several laboratories)
